Data taken from PubChem BioAssay (NCI).
Compounds without any hit were thinned out: in the full panel of roughly 83,000, 20% have a hit.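 Cells were grown in 96-well plates and exposed to the test compound at a single concentration for 48 hours; results are reported as percent growth, with values below 10 considered active.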 Unmarked numbers belong to inactive results. Activity calls are given as the source filed them.

Legend:
Assay in all cases: NCI-60 one-dose screen, 48 h (100 = growth as untreated, 0 = no growth, -100 = all killed)
[1] = tested on: NCI-H460 lung; conditions: 10 µM
[2] = tested on: HOP-92 NSCLC; conditions: 10 µM
[3] = tested on: K-562 leukemia; conditions: 10 µM
[4] = tested on: MDA-MB-231 breast; conditions: 10 µM
[5] = tested on: RXF 393 renal; conditions: 10 µM
[6] = tested on: LOX IMVI melanoma; conditions: 10 µM
[7] = tested on: EKVX NSCLC; conditions: 10 µM
[8] = tested on: UO-31 renal; conditions: 10 µM
[9] = tested on: CCRF-CEM leukemia; conditions: 10 µM
[10] = tested on: MOLT-4 leukemia; conditions: 10 µM
[11] = tested on: SR leukemia; conditions: 10 µM
[12] = tested on: OVCAR-5 ovarian; conditions: 10 µM
[13] = tested on: HS 578T breast; conditions: 10 µM
[14] = tested on: T-47D breast; conditions: 10 µM
[15] = tested on: SW-620 colon; conditions: 10 µM
[16] = tested on: MDA-MB-468 breast; conditions: 10 µM unless noted
[17] = tested on: NCI-H23 lung; conditions: 10 µM
[18] = tested on: A549/ATCC NSCLC; conditions: 10 µM
[19] = tested on: NCI/ADR-RES ovarian; conditions: 10 µM
[20] = tested on: HT29 colon; conditions: 10 µM

Compound	growth [1]	growth [2]	growth [3]	growth [4]	growth [5]	growth [6]	growth [7]	growth [8]	growth [9]	growth [10]	growth [11]	growth [12]	growth [13]	growth [14]	growth [15]	growth [16]	growth [17]	growth [18]	growth [19]	growth [20]
COc1cc(OC)c(S(=O)(=O)N(CCCl)CCCl)cc1C(=O)/C=C/c1cc(OC)c(OC)c(OC)c1	1.08% (active)	9.15% (active)	4.13% (active)	23.4%	-75.5% (active)	-84.5% (active)	12.3%	-93.9% (active)	1.08% (active)	-1.79% (active)	2.75% (active)	-1.21% (active)	78.3%	21%	7.43% (active)	-40.5% (active)				
CC12OOC(C)(OO1)C2CCC(=O)OCCNc1ccnc2cc(Cl)ccc12 (stereo unspecified)	45.2%	-27.2% (active)	3.42% (active)	91.5%	-15.7% (active)	-92.1% (active)		-97.2% (active)	9.26% (active)	26.1%	-27% (active)	94.7%	95.2%			-51.6% (active)	4.36% (active)	9.38% (active)	53.2%	
COc1cc2cc(C(=O)N3C[C@@H](CCl)c4c3cc(OC(=O)N3CCN(C(=O)CCC(=O)N5CCN(C)CC5)[C@@H]5CSSC[C@@H]53)c3ccccc43)[nH]c2c(OC)c1OC	-67.7% (active)	19.3%	-17.8% (active)	-94.2% (active)	-91.2% (active)	-100% (active)		-65.2% (active)	25.2%	0.371% (active)	-12.9% (active)	-35.6% (active)	-15.6% (active)	1.49% (active)		-91.5% (active)		-59.7% (active)	-56.6% (active)	-84.3% (active)
COC(=O)CCn1c(-c2ccc(-n3cc(-c4ccc(O[C@H]5O[C@@H]6OC7(C)CC[C@H]8[C@H](C)CC[C@@H]([C@H]5C)[C@@]68OO7)cc4)nn3)cc2)nc2ccccc21	11.4%	1.85% (active)	21%	35%	37.3%	-54.5% (active)	23.5%	6.53% (active)	28.1%	11%	-11.8% (active)		30.3%			11.1%	13.6%		16.2%	
COC(=O)C[C@](O)(CCC(C)C)C(=O)O[C@@H]1C(OC)=C[C@]23CCCN2CCc2cc4c(cc2[C@H]13)OCO4	-20.6% (active)	-19.4% (active)	1.57% (active)		-89.6% (active)	-82.6% (active)			-12% (active)	-7.96% (active)			-22.2% (active)			-83.8% (active)	-68% (active)			
CCC[Se]C(=O)c1ccc(C(=O)[Se]CCC)s1		-57.8% (active)	7.32% (active)		-41.3% (active)		-79.7% (active)	-55.5% (active)	13.6%	7.32% (active)	18.5%	-35.6% (active)					-49.2% (active)	-46.2% (active)	-53.9% (active)	-58.5% (active)
CC(C)N=C([Se])NC(=O)c1ccccc1	-25.8% (active)	-34.3% (active)	15.9%	-48.6% (active)	-83.7% (active)	-37.3% (active)		-99% (active)	5.47% (active)	2.86% (active)	-9.62% (active)		-2.5% (active)	-34.6% (active)		-46% (active)		8.83% (active)	-11% (active)	
O=C(NC([Se])=NC1CCCCC1)c1ccc2c(c1)OCO2	10.6%	118%	74.3%	68.5%	65.9%	81.6%		38.5%	35.3%	55.6%	60.3%		60.8%	-0.387% (active)		77.1%		26.8%	34.4%	55.6%
O=C(/C=C/c1ccccc1)c1nc2ccccc2n1Cc1ccc(F)cc1	-28.9% (active)	-28.4% (active)	-8.55% (active)		-89.3% (active)			-78.5% (active)	-23.7% (active)	-4.66% (active)	-16.4% (active)	-15.1% (active)		-15.9% (active)		-90.3% (active)		24.8%		-49.5% (active)
